# According to PubChem BioAssay AID1508600 (Functional Genomics Laboratory (NCATS/FGL), 2020):
# The whole screen tested about 53,000 sequences, of which about 3,700 (7%) were called active.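 The calls were made as follows: active = gene knockdowns whose robust z-score for IL-1 alpha signal is at least 2 or at most -2, so actives lie on both sides; inactive = the rest.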 This excerpt belongs to a sample that is enriched for actives.
# Assay: Components of the Cytosolic LPS Sensing Pathway: Gene Identification via Genome-wide siRNA Screen;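 also: robust z of the log signal after scaling to non-targeting control siRNA wells of the plate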
# Settings: RAW264.7 macrophages, IL-1a HTRF, actives lie on both sides, screened at 100 nM (by protocol), cells primed 5 h with Pam3CSK4 first
# Summary of the method: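 Using IL-1a HTRF as read-out, the screen measured release from RAW264.7 cells after 48h siRNA knockdown (100 nM), 5 h Pam3CSK4 priming and 24 h cytosolic LipidA. Values were expressed relative to negative-control wells as robust z-scores.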
row,Sequence,z-score
1,GGUCCUACUUGUUCAUUGATT against Il1rl1,-0.802 (inactive)
2,GGAGAGUAAAUACCGACAGTT against Homer2,-0.133 (inactive)
3,GCAUAUGAUGGUCCUUACCTT against Cox6b1,0.019 (inactive)
4,GGAGAAUCUUCAACACUGGTT against Adprh,-0.951 (inactive)
5,GGCAUGCUGGAAUCAAACATT against Dppa2,0.699 (inactive)
6,GGGUUACUUUAGCUAUUUCTT against Rbm14,-1.11 (inactive)
7,GGAUUAUGGACCUCUUGGUTT against 4930595M18Rik,0.554 (inactive)
8,GGACAGUGUGUUUUCUUGUTT against Ankle1,0.551 (inactive)
9,GGUAGGAAUUUGGAAAACUTT against H2-T24,1.5 (inactive)
10,CCAUCUGAUUAAUGGCUUCTT against Tm7sf2,1.03 (inactive)
11,GGAGUGAGUCCUGAAGCAATT against Ifna12,-0.372 (inactive)
12,CCGCCCGCUCAACACUAAUTT against Zfp36l3,-2.39 (active)
13,GGUUCUUUGGAAUGCUUUUTT against Myl12a,2.76 (active)
14,GCAAGAUCCCGACACAUACTT against Tead4,-2.22 (active)
15,GGUCACUGCUAAAGCCUGATT against Stoml3,0.864 (inactive)
16,CCCAAAAUACAUCAUCAAUTT against Psmc2,-0.444 (inactive)
17,GGUGGUCAGGAAAUGAGUCTT against Lrch4,2.09 (active)
18,GGAAAACCAGAAAGAAUUUTT against Crnkl1,-0.334 (inactive)
19,GGGUUUGCACUAGUUUAUUTT against Rap1a,0.632 (inactive)
20,GGGAUUGGAAGAGAAAUGGTT against Hsd11b1,0.362 (inactive)
21,GGAUCUUGGAUAAAGUGUGTT against Gpr180,1.73 (inactive)
22,GGAAUUCAAUCAGUUUGCUTT against Dysf,1.06 (inactive)

row,Sequence,z-score
1,GGGCUAUCCUUCUGAAUUUTT against Csnk1d,1.46 (inactive)
2,GGACUAGAAGAUCUACACUTT against Olfr67,-0.921 (inactive)
3,GGCAAAUCAUUGAUCAGAATT against Mtrf1,-0.214 (inactive)
4,GGCGAAAUCUGCUAGAGUATT against Tppp3,2.3 (active)
5,GGCUCUUCUUAUGCACCCUTT against Pdyn,-0.543 (inactive)
6,GGUGGUCUUCAAGUCUGACTT against Cdcp2,1.95 (inactive)
7,GCAGUAGGUUGCACACAUATT against Art1,-2.11 (active)
8,GCCUUGAUAAUUUUGUAAGTT against Gimap9,0.533 (inactive)
9,GUUGAGUGGCUGUGAUAUATT against Nms,-0.00159 (inactive)
10,CCCGGUUGUCUGGAUAUGATT against Map3k3,-2.39 (active)
11,CGGCAUGCUGUGGAAAAAGTT against Btrc,-0.869 (inactive)
12,GCAGCUGCACUAAAGAACGTT against Dlg1,2.9 (active)
13,CCAGAAACCGUGAUAAAAUTT against Immp2l,2.12 (active)
14,CCUCUGCUUUGUUACUUCCTT against Olfr1431,-0.287 (inactive)
15,GCGGGAACCAUUUUUGUGATT against Cdh11,-1.18 (inactive)
16,GGAUAAAAAUCACCCACUGTT against Vwa8,0.21 (inactive)
17,GCUUCUAGCCUGUAUUGCCTT against Rps8,0.31 (inactive)
18,GCUGAUUGAACUGAAUGGATT against Slc22a21,-1.27 (inactive)
19,GCGUACGUUCUCCUAACAUTT against Hbs1l,-1.9 (inactive)
20,GGUUCCAUCUUCUCAGGACTT against Olfr395,1.01 (inactive)
21,GGUGUGGAAGUCAGUUUAATT against Serpinb3a,2.53 (active)
22,GCUACAGGAUAAGUCCAAUTT against Kpnb1,-2.01 (active)

row,Sequence,z-score
1,GGUCUUCAGCACCUUUGAATT against Ccl2,-0.903 (inactive)
2,GCAAUUUAAGUUUAGGAGATT against Heatr1,-0.215 (inactive)
3,GGUGCAGUUUAAGAGAGAATT against Tmcc3,-0.224 (inactive)
4,GUGAAGAAAGUCAUCAAGATT against Olfr1506,-0.182 (inactive)
5,GGGCUACUCAAAGAAGAUATT against Galnt5,-0.357 (inactive)
6,GGCAAGAAAAAUCAGAUUGTT against Cyld,3 (active)
7,GGCCAGAAAGGCAGCAAAGTT against Msgn1,-1.03 (inactive)
8,GUUGAACAAUCUUGUCCUGTT against Rps25,0.518 (inactive)
9,GGAAUGUUCCUUCGAGCAGTT against Ccdc28b,-0.197 (inactive)
10,GGCUCAUGUAAGAUAAUUATT against Kcns3,-1.03 (inactive)
11,CCUCAAUUGGAUAAAGAAGTT against Gzma,1.7 (inactive)
12,CGAUAAUGAAAGUGACCAUTT against Uri1,-0.0814 (inactive)
13,GGAAUGAGGUUUGUAGACUTT against Arsg,-0.765 (inactive)
14,GGGCAAGGUGUAUUGUCAATT against D830050J10Rik,-0.00921 (inactive)
15,CGCACUGGAUAAUAUCAGCTT against Dok5,0.0135 (inactive)
16,GGUCAUCAGAAGAAUCAAGTT against Arr3,2.13 (active)
17,GGACAAGGAACAGAGCCUUTT against Rnf183,-1.27 (inactive)
18,CCCUGUAGAAAUUCAAGCCTT against Lyrm4,0.38 (inactive)
19,GGCAUUGAGAUGCUGGAAATT against Trappc4,2.46 (active)
20,GGAAAAUCUCCGUUGUCUCTT against Acin1,-2.76 (active)
21,CGACCUGUUCGCCAUCAAATT against Scaf1,0.511 (inactive)
22,GGAAAUCCAUCGUUAUUCUTT against Abca8a,2.08 (active)

row,Sequence,z-score
1,GGGAGCCAUUUUUACAGACTT against Ffar4,0.405 (inactive)
2,GGAAGCAUCUCAUUAUUCATT against Lamp2,0.0306 (inactive)
3,GGAAGUCCUUGCAUUCCUCTT against Dlec1,0.816 (inactive)
4,GACAGGCGGCCUUCCGAGATT against Hyi,-0.479 (inactive)
5,GGAAUGUAAGAACCCUUGCTT against Adam19,1.77 (inactive)
6,GGCCUACCUGGUUGAGAAATT against Spam1,1.44 (inactive)
7,CCUAUGGUGCUCUUAUAAATT against Dpp6,-0.178 (inactive)
8,GGAACUGGACAAGGACGAUTT against Arhgdia,1.17 (inactive)
9,CCAGAAUGUAAAACAACCGTT against Zfp365,0.588 (inactive)
10,GGACAACCACUUUAAGCUUTT against Tars2,1.04 (inactive)
11,CCAUUGGAUCCAUUCCUAUTT against Plcd3,-0.984 (inactive)
12,GGAUCUACGCAAGCAAGCATT against Oxnad1,2.12 (active)
13,CCAUCCUCCUACUCGUUAGTT against Vmn1r233,2.03 (active)
14,GGAAUUUUCUACAUGUGUGTT against Lim2,-2.12 (active)
15,GGUGGAAGAGGUCAAAUAATT against Denr,1.05 (inactive)
16,GGUGUGUGGUGUUAAAAAATT against Mybph,-0.81 (inactive)
17,GCGCAAGCCGUAUUCGAAGTT against Hoxc12,2.95 (active)
18,GGUUUCCUUUUUGUUCAUUTT against Dlg3,0.566 (inactive)
19,GCGUAUUACAGACAGUGACTT against Izumo1,0.023 (inactive)
20,GGAAGUUUGCUCAAUCUCATT against Jarid2,1.12 (inactive)
21,CCCUUUCCUAUGCAUUUGCTT against Olfr851,0.97 (inactive)
22,GGAGAUUGGGAUCAAAGCCTT against Mthfd1,-1.56 (inactive)

row,Sequence,z-score
1,GGAAUCAUAUCAGAAACUATT against Pde4b,-0.475 (inactive)
2,GGACACAGCAAGAAGAUACTT against Wfdc12,-1.79 (inactive)
3,GCCAAAUAUUAUUCCUACATT against Sec63,-0.282 (inactive)
4,GGUUGAGUGUUUGAAGUCATT against Slc38a11,-1.9 (inactive)
5,GGCUGUGGAUCUUCUCUGUTT against Cnksr3,-1.05 (inactive)
6,GCUCAUCCAUUACGAGUUGTT against Dusp18,0.878 (inactive)
7,CCGCUCACGUGAAAAAGUUTT against Tars2,0.327 (inactive)
8,GCACUAAAGGGCUUUUCAUTT against Serping1,0.912 (inactive)
9,GGACAUCAAGAAGGACAAATT against Ppp2r5d,0.874 (inactive)
10,GCUAUGUAAGACAUUUAACTT against Ccdc162,1.6 (inactive)
11,GGAGAGAGAUGAAAUUUGATT against Kif26b,1.79 (inactive)
12,GCAGUAGCGACGAAGGAUGTT against Rnf113a2,-2.12 (active)
13,GGAACAGAAAACCAUAUAATT against Snx29,-2.54 (active)
14,GGACAGUUCAGAACAAAUUTT against Ccbe1,-0.168 (inactive)
15,GCUAUAUAAAGGCUGAGUATT against Emilin3,-0.128 (inactive)
16,GGUCAAUGCUGUUUUUGUUTT against Mxi1,2.41 (active)
17,GCAUCAUUUUAACACUUCUTT against Tubd1,-0.0435 (inactive)
18,GGUAAUACCACCUCACCUUTT against Fam214b,-0.0713 (inactive)
19,GGAUCCUUCGCUUUUAUCGTT against Nox1,-0.343 (inactive)
20,CGGACUUACCAAAAGCGCATT against Lss,3.16 (active)
